# Experimental data taken from PubChem BioAssay (NCI).
# The panel holds about 83,000 compounds, 20% with a hit somewhere; the sample as a whole holds those more often.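 The endpoint reported here, percent growth, reads 100 for growth as untreated, 0 for no net growth and -100 for all cells dead.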 Unmarked numbers belong to inactive results. Active and inactive are the calls of the source.
# System: EKVX NSCLC
# Experiment: NCI-60 one-dose screen, 48 h (100 = growth as untreated, 0 = no growth, -100 = all killed)
# Conditions: 10 µM unless noted
# Experimental: Growth inhibition of the EKVX human Non-Small Cell Lung tumor cell line is measured as a screen for anti-cancer activity. Cells are grown in 96 well plates and exposed to the test compound for 48 hours. Compounds are tested at a single concentration, which is 10^-5 M for most compounds. The reported endpoint is percent growth (GI% or GIPRCNT), where numbers from 0 - 100% represent growth inhibition, and numbers from -100% - 0 represent cell death. For example, a value of 40 represents 60% growth inhibition. A value of 0 means no net growth occurred over the course of the experiment. A value of -40 indicates 40% of cells at the beginning of the experiment died by the end of the experiment. A value of -100 means all cells are dead at the end of the experiment.
# NCI-60 Human Tumor Cell Lines Screen was performed using the standard one-dose NCI protocol, which is described in more detail at https://dtp.cancer.gov/discovery_development/nci-60/default.htm.
# Compounds with GIPRCNT values below 10 were considered active. Activity score was based on GIPRCNT using the following formula: […]
# Score is 0 for GIPRCNT values of 100 or above, 50 for GIPRCNT values of 0, and 100 for GIPRCNT values of -100.
row,Structure (SMILES),growth
1,Cc1cccc(C)c1Nc1nnc(-c2ccc(F)cc2)o1,104%
2,CC(=O)Oc1ccc(O)cc1,103%
3,N#Cc1c(-c2ccc(F)cc2)nc(N=Nc2c(O)[nH]c3ccc(Cl)cc23)nc1N1CCOCC1,72.5%
4,O=C(Nc1cc(Nc2ncccc2-c2ncnc3nc[nH]c23)ccc1F)c1cc(C(F)(F)F)cc(C(F)(F)F)c1,20.4%
5,COc1ccc(-c2nc(C#N)c(NCC(c3ccco3)N3CCCC3)o2)cc1 (stereo not given),54.2%
6,CC(=O)c1cnc(-c2ccccc2)nc1CBr,79.7%
7,CN1CC=C(c2cc(NC(=O)Nc3ccc(Oc4ccnc(NC(=O)C5CC5)c4)c(F)c3)cc(C(F)(F)F)c2)CC1,-19.9% (active)
8,COc1ccc2nc(-c3ccc(Cl)cc3)cc(C(=O)N3N=C(c4ccc(N)cc4)CC3c3ccccc3)c2c1 (stereo not given),35.6%
9,CSc1nc(-c2ccc(F)cc2)c(C#N)c(N2CCOCC2)n1,88.6%
10,COc1cc(/C=C/C(=O)/C=C/c2cc3ccc(Cl)cc3n(Cc3ccccc3)c2=O)ccc1O,8.91% (active)
11,COc1cc(/C=C/C(=O)/C=C/c2cc3ccc(Cl)cc3[nH]c2=O)ccc1O,94.4%
12,Cc1c(Cl)cccc1NC(=O)c1sc2nc3c(cc2c1N)CN(Cc1ccccc1)CC3,55.5%
13,C=CCn1c(CN2CCN(c3cc4c(cc3F)c(=O)c(C(=O)O)cn4C3CC3)CC2)n[nH]c1=S,101%
14,COc1cccc2c1-c1ccccc1C2=O,40.7%
15,O=C(O)C(C(=O)O)c1cccc2ccccc12,108%
16,COc1ccc(-c2nc(C#N)c(NCC(c3ccc(Cl)cc3)N3CCCCC3)o2)cc1 (stereo not given),95.6%
17,COc1cc(/C=N/Nc2nc(-c3ccc(F)cc3)c(C#N)c(N3CCOCC3)n2)ccc1O,90.5%
18,COc1cc(-c2csc(NC(=O)Nc3ccc(C(F)(F)F)cc3)n2)cc(OC)c1OC,5.7% (active)
19,NCCN1CCNCC1,114%
20,C=C(C)[C@@H]1CCC=C2CC[C@]3(C)[C@H](CC[C@@H]4[C@@]5(C)CCCNC(C)(C)[C@@H]5CC[C@]43C)[C@H]21,94.6%

row,Structure (SMILES),growth
1,COc1ccc(Cc2nc(C#N)c(N3CCN(c4ccc(F)cc4)CC3)o2)cc1,93.2%
2,C[C@H]1[C@H](C)CC[C@]2(C(=O)OCCCC[P+](c3ccccc3)(c3ccccc3)c3ccccc3)CC[C@]3(C)C(=CC[C@@H]4[C@@]5(C)CC[C@H](OC(=O)C(Cl)Cl)C(C)(C)[C@@H]5CC[C@]43C)[C@H]12,-35.4% (active)
3,COc1ccc2nc(-c3ccc(Cl)cc3)cc(-c3nnc(SCC(=O)Nc4ccc(/C(C)=N\O)cc4)o3)c2c1,35.4%
4,O=C(Nc1ccc(S(=O)(=O)NC2CCCCCC2)cc1)C(c1ccccc1)S(=O)(=O)c1ccc(F)cc1 (stereo not given),5.65% (active)
5,CCOCc1cc(C(C)(C)C)ccc1O,98.3%
6,COc1ccc(Nc2cc(NC(=O)CNc3cc(OC)c(Cl)c(OC)c3Cl)ncn2)cc1,72.2%
7,O=c1c2ccccc2n(CC(O)CN2CCCC2)c2c(Br)cccc12 (stereo not given),99.1%
8,Cc1ccccc1NC(=O)c1sc2nc(C)c(C(C)O)cc2c1N (stereo not given),75.7%
9,O=C1Nc2ccc(Br)cc2/C1=N\N=C/c1cn(Cc2ccccc2)c2ccccc12,56.2%
10,C#Cc1cccc(Nc2ncnc3ccc(NC(=O)c4ccccc4)cc23)c1,52.3%
11,COc1ccc2[nH]c3nc4cnccc4cc3c2c1,72.2%
12,C#Cc1ccccc1NC(=O)c1sc2nc3c(cc2c1N)CCCCCC3,69.5%
13,O=C(CN1N=C(c2ccc(F)cc2)CCC1=O)Nc1nc2ccccc2s1,24%
14,COc1ccc(/C=C/C(=O)Nc2ncnc3nc[nH]c23)cc1,100%
15,COc1ccc(-c2[nH]c3ccc(OC)cc3c2C=C(C#N)C#N)cc1,36.5%
16,CC(=O)c1ccc(NC(=O)CSc2nnc(-c3cc(-c4ccc(Cl)cc4)nc4ccccc34)o2)cc1,97.3%
17,COC(=O)CCc1cc(O)c2c(c1)[C@@H](C(=O)OC)[C@H](c1ccc(O)c(O)c1)O2,87.7%
18,NCCCn1c2c(c3cc(-c4ccn[nH]4)ccc3c1=O)C(=O)c1ccccc1-2,77%
19,COc1ccc(/C=C/C(=O)C(CC2CCC2)C(=O)/C=C/c2ccc(OC)c(OC)c2)cc1OC,-0.196% (active)
20,Cc1nc2sc(C(=O)Nc3ccccc3Cl)c(N)c2cc1C(C)O (stereo not given),89%
